Results taken from PubChem BioAssay AID1508609 (The Scripps Research Institute Molecular Screening Center, 2020).
In all, about 6,700 compounds went through this assay and fewer than 10 were called active. The list is a sample of the results. Unmarked numbers belong to inactive results.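 How the source made its calls: active means mean percent activation across replicates above the confirmation screen cutoff of 4.91%; inactive means the rest.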

Each compound was assayed against G-protein coupled receptor 151 (Homo sapiens) (UniProt Q8TDV0) (assay: GPR151 agonism via beta-arrestin recruitment – cell-based, PathHunter beta-arrestin, luminescence, confirmation (AID 1508609)). Settings: GPR151 PathHunter beta-arrestin cells, 90 min, at 11.2 µM, active compounds read high, % of EA-reagent control over plate median.
Sequence of G-protein coupled receptor 151 (Homo sapiens) (Q8TDV0 whole entry, looked up): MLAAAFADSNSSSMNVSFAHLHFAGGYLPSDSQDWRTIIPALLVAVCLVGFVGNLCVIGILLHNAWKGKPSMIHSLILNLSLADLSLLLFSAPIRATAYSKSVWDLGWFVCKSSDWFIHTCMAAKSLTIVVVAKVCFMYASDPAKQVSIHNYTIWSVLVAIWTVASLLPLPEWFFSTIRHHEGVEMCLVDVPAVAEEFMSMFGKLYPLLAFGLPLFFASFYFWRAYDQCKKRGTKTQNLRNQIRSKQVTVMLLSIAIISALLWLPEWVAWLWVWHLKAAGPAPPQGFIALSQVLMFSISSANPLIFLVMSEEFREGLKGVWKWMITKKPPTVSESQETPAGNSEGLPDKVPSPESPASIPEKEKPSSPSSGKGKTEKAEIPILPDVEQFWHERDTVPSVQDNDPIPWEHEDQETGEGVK

SMILES | activation
O=C(N/N=C/c1cccc(Cl)c1Cl)c1cccs1 | -1.68%
Cc1ccc(NCC(=O)N/N=C\c2ccc(I)o2)cc1 | -0.49%
CC1CCN(CC(=O)Nc2ccccc2Cl)CC1 | 0.1%
CCCOc1ccc([N+](=O)[O-])cc1C=C1C(=O)NC(=O)NC1=O | -0.34%
COc1ccc(OC)c(NC(=O)CSc2nnc3[nH]c(=O)c(C)c(C)n23)c1 | -0.4%
COc1ccc(C(=O)Cc2cc3ccccc3oc2=O)c(OC)c1 | -0.78%
CCc1ccc(-c2ccc(C3CCC(CC)CC3)cc2)nc1 (configuration not stated) | -0.84%
CCc1ccc(S(=O)(=O)NCCOc2cc(N3CCOCC3)ncn2)cc1 | 0.53%
CCOC(=O)C1=C(CC)OC(N)=C(C#N)C1c1ccc(C(F)(F)F)cc1 (configuration not stated) | -0.53%
CCC[C@@H]1NC(=O)[C@@H]2C[C@H](NCc3nc(-c4ccc(F)cc4)cs3)CN2C1=O | 0.46%
CC(C)CC(C(=O)Nc1cccc([N+](=O)[O-])c1)N1C(=O)c2ccccc2C1=O (configuration not stated) | 0.6%
COc1ccc(C(=O)COC(=O)C(Cc2ccccc2)NC(=O)c2ccco2)cc1 (configuration not stated) | 0.8%
CCC1(c2ccc(Cl)cc2Cl)NC(=S)N(c2ccc(C)c(C)c2)N1 (configuration not stated) | 0.75%
CCC(C(=O)N1CCCCC1)n1c(C)c2cnn(-c3ccccc3)c(=O)c2c1C (configuration not stated) | -0.56%
Cc1ccc2cc(C#N)c(SCCO)nc2c1 | 0.26%
COc1ccc(/C=C(\C#N)C(=O)Nc2cccc(S(=O)(=O)N3CCCCC3)c2)cc1 | -1.24%
Cc1ccc(Nc2nc(-c3ccccn3)cs2)cc1C | -1%
CC(C)(C)NC(=O)Cc1coc2ccc3ccccc3c12 | 0.92%
COc1ccc(/C=C(\C#N)C(=O)Nc2ccc(F)cc2)c(OC)c1 | 0.7%
Cc1ccc(-n2cc(-c3ccccc3)c3c(N4CC(C)OC(C)C4)ncnc32)cc1 (configuration not stated) | 0.03%
COc1cc(/C=N/N=C2/NC(=O)CS2)ccc1OC(=O)c1ccccc1C | -0.88%
O=C(CN1C(=O)S/C(=C\c2ccc(Cl)s2)C1=O)Nc1ccccc1F | -1.03%
CO[C@@H]1COC(=O)[C@@H](C)COC(=O)[C@H](C)NC(=O)C/C=C/[C@H]1C | 0.63%

SMILES | activation
Cn1c2ccccc2c2nnc(SCC(=O)Nc3ccc(NC(=O)C4CC4)cc3)nc21 | 0.69%
Cc1nn(C)c(C)c1-c1nc2ncnc(NCCO)c2[nH]1 | -0.32%
CCc1nnc2n1N(C(C)=O)C(c1ccc3c(c1)CCCC3)=C(C(C)=O)S2 | 0.79%
CC(C)(C)OC(=O)N1CCC[C@H](Cn2cc(C(=O)O)nn2)C1 | 0.63%
Cc1nc2cc(C(=O)NCc3ccc4c(c3)OCO4)ccc2n1-c1ccc(OCc2ccccc2)cc1 | -1.41%
CCCCNC(=O)C1(c2ccc(OC)cc2)CCOCC1 | -0.13%
CCC(=O)N(CCC(Cc1ccccc1)c1ccc2c(c1)OCO2)Cc1ccc(OC(C)C)cc1 (configuration not stated) | 1.24%
CC(C)c1ccc(Nc2nccn3c(-c4cccc(CO)c4)cnc23)cc1 | 1.58%
Cc1ccc(S(=O)(=O)NCc2nc3nc(C)cc(C)n3n2)cc1 | -1.42%
Nc1cc(=O)nc(SCC(=O)Nc2nccs2)n1-c1ccc(F)cc1 | 1.67%
c1ccc(NCc2cccc3ccccc23)nc1 | -0.81%
COc1ccccc1C1C(C(N)=O)=C(C)Nc2nc(CCCO)nn21 (configuration not stated) | -0.72%
CC1CCN(C(=O)C(NS(=O)(=O)c2ccc3c(c2)oc(=O)n3C)C(C)C)CC1 (configuration not stated) | 0.12%
Cc1cc(=O)[nH]c(SCC(=O)Nc2cccc3ccccc23)n1 | -0.05%
COc1cccc(C2SCC(=O)N2c2cccc(C)c2)c1OC (configuration not stated) | 0.31%
CC(C)(C)C1CCC(=NNC(=O)C(=O)NCCc2ccccc2)CC1 (configuration not stated) | 1.36%
C#CCOc1ccc(Br)cc1/C=C1\NC(=S)N(C)C1=O | -0.05%
Cc1ccc(NC(=O)CCn2c(=O)oc3ccccc32)cc1Cl | 0.81%
C(=N\N1CCN(c2ccccn2)CC1)/C1=C(N2CCOCC2)C(=C/c2ccccc2)/CC1 | 0.86%
CC(C)(C)C1(O)CCN2C[C@H]3c4ccccc4CCc4cccc(c43)[C@@H]2C1 (some centres not stated) | -0.56%
CCOCCCNC(=O)NC1CCN(c2nc3ccccc3s2)CC1 | 0.63%
CCOC(=O)Cc1coc(NC(=O)c2ccc(Cl)cc2)n1 | 1.26%
CC(C)C(=O)NNS(=O)(=O)c1ccc([N+](=O)[O-])cc1 | -0.02%

SMILES | activation
N#Cc1ccc(N2CCN(CCCNC(=O)Nc3ccccc3)CC2)cc1 | -0.19%
O=C1Cc2cc(S(=O)(=O)Nc3cccc(Cl)c3)cc3c2N1CCC3 | 0.12%
COc1cccc(NC(=O)CN(C)S(=O)(=O)c2ccc3c(c2)SCC(=O)N3)c1 | -0.01%
CCNc1nc(NC(C)C)nc(OCCOC(C)=O)n1 | -0.68%
OCc1ccccc1CNc1ccc(F)cc1 | 0.05%
COCCNCCOc1ccc(C(C)(C)C)cc1 | -1.21%
CCN(CC)C1CCN(C(=O)c2cc(COc3ccc4ncccc4c3)on2)C1 (configuration not stated) | -1.18%
COc1ccc(-c2cc(N)n(S(=O)(=O)c3ccccc3)n2)c(OC)c1 | -0.31%
COc1cc2nc(-c3ccc4c(c3)C(=O)N(CCC(C)C)C4=O)oc(=O)c2cc1OC | 0.42%
COc1ccc(Nc2nc(-c3ccc(F)cc3)cs2)c(OC)c1 | -0.04%
CCCN1C(=O)c2ccc(C(=O)Nc3ccc(C(C)=O)cc3)cc2C1=O | 0.09%
CC(C(=O)NCCN1CCOCC1)n1c2ccccc2c2cn[nH]c(=O)c21 (configuration not stated) | -0.57%
c1ccc2sc(-c3cnc4ccc(NC5CCOCC5)nn34)cc2c1 | -1.36%
O=C(COc1ccc(Br)cc1CO)NCC(F)(F)F | 0.36%
CCOc1ccc(NC(=O)N2CCN(CC)CC2)cc1 | 0.34%
CCc1ccc(N2N=C(C)/C(=C\c3ccc(-c4ccc5c(c4)C(=O)NC5=O)o3)C2=O)cc1 | -0.14%
O=S(=O)(NCc1csc(-c2cccnc2)n1)c1ccc2ccccc2c1 | 0.68%
CCN1/C(=C/c2ccc3cc(C)ccc3[n+]2CC)Sc2ccc(-c3ccccc3)cc21 | -0.55%
Cc1ccc(NC(=O)Cn2cc(-c3ccccc3)c(N3CCOCC3)n2)c(C)c1 | -0.77%
CC1CCCCN1C(=O)c1cc2c(=O)n(C)c3ccccc3c2s1 (configuration not stated) | 0.54%
COc1cccc(/C=C2/C(=O)NC(=O)N(c3ccccc3F)C2=O)c1 | 0.99%
COC(=O)c1c(NC(=O)Nc2ccc(Cl)c(Cl)c2)sc2c1CCCC2 | 0.7%
O=C1NCCN(Cc2ccc(-c3ccccc3)cc2)C1CC(=O)N1CCCCC1 (configuration not stated) | 0.39%

SMILES | activation
Cc1ccc(C)c(CN2CCC(n3nccc3NC(=O)C(C)(C)C)CC2)c1 | 0.69%
CCn1c(COc2ccccc2)nnc1Sc1ccc([N+](=O)[O-])cc1C=O | 0.71%
Cc1cc(N2CCOCC2)ccc1C=C1C(=O)c2ccccc2C1=O | -0.77%
COC(=O)c1c(-c2ccccc2)csc1NC(=O)c1ccc(OC)c([N+](=O)[O-])c1 | 0.78%
Cc1ccc(C(=O)Oc2ccccc2/C=N/N=C2\NC(=O)C(CC(=O)O)S2)cc1 (configuration not stated) | -0.38%
Cc1ccc(S(=O)(=O)Cn2nnnc2CN2CCN(c3ccccc3F)CC2)cc1 | 1.76%
CCN(CC)c1nc(Nc2ccccc2)nc(Nc2ccccc2)n1 | -0.22%
C=CCn1c2ccccc2c2nnc(SCc3[nH]c(=O)[nH]c3C(=O)CCCCC(=O)OCC)nc21 | 1.2%
COC(=O)c1cc(NC(=O)COc2ccc([N+](=O)[O-])cc2)cc(C(=O)OC)c1 | 0.64%
CC(C)COC(=O)c1ccc(NC(=O)C2C3C=CC(C3)C2C(=O)O)cc1 (configuration not stated) | 1.05%
O=C(N/N=C\C=C\c1ccccc1)c1ccccn1 | -0.98%
COc1ccc(NC(=S)N2CCN(S(=O)(=O)c3ccc(F)cc3)CC2)c(OC)c1 | -0.28%
Cc1cccn2c(=O)c3cc(C(=O)NC4CCCCC4)c(=N)n(C4CCCCC4)c3nc12 | -0.69%
OCCC1CN(Cc2ccc3cc(F)ccc3n2)CCN1C1CCCC1 (configuration not stated) | 1.64%
O=C(Cn1c(=O)n(Cc2ccccc2)c(=O)c2ccccc21)c1ccccc1 | 1.26%
CCOc1c(Cl)cc(CNCc2ccccc2)cc1OC | -0.5%
COC(=O)c1oc2ccc(Br)cc2c1NC(C)=O | 0.35%
O=C(c1ccc(CNS(=O)(=O)c2ccc(Cl)cc2)cc1)N1CCCC1 | 1.92%
C=CCc1cccc(/C=N/NC(=O)CCC(=O)Nc2ccc(Br)cc2)c1O | -0.44%
O=C(CN1CCOCC1)Nc1c(Cl)cc(Cl)cc1Cl | 0.82%
CCOC(=O)c1ccc(NC(=O)c2ncn(-c3ccccc3)n2)cc1 | 0.02%
Cn1ncc2c(NNC(=O)Cc3cccc4ccccc34)ncnc21 | 0.44%
CCCCc1ccc(NC(=O)CN2C(=O)C(C)SC(C)C2=O)cc1 (configuration not stated) | 0.42%
